Assay [1] in a line: reduced OD of T4-infected AddAB+ E. coli – absorbance, E. coli V3065, T4 phage, triplicate, AddAB inhibitor project, confirmation (AID 488942;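 active means mean inhibition above a set limit taken from the earlier primary screen, cut at about 13% in these data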;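 further: higher means less bacterial growth since AddAB block lets phage replicate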). Conditions: E. coli V3065 expressing H. pylori AddAB, at 11.9 µM, stronger effect = higher value, T4 phage with gene 2 nonsense mutations.
Assay [2] is described as follows: reduced OD of phage-infected RecBCD+ V66 E. coli – absorbance, mutant T4 phage, counter-screen for AddAB inhibitor project (AID 488955;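 active means mean inhibition above the mean of solvent-only control wells plus 3 SD, cut at about 4% in these data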;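 further: optical density read after an 18 h incubation at 37 °C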). Conditions: OD growth, at 11.9 µM, stronger effect = higher value.
Assay [3] is described as follows: bacterial growth inhibitors – absorbance, counter-screen for AddAB inhibitor project, confirmation (AID 488956). Conditions: bacterial viability, absorbance (AddAB counterscreen); at 11.9 µM; stronger effect = higher value. For orientation: The purpose of a counterscreen is to sort out artefacts and off-target activity.
The nature of assay [4]: reduced OD of V66 E. coli with T4 gene 2 phage – absorbance, RecBCD inhibitor project, confirmation (AID 651982;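 active means mean inhibition over triplicates exceeding the hit threshold derived in the original primary screen, cut at about 11% in these data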). The following applies: E. coli V66 + T4 2- phage, growth OD; at 11.9 µM; stronger effect = higher value.
Assay [5] is described as follows: bacterial growth inhibition – absorbance, high throughput, counter-screen for RecBCD inhibitor project (AID 651983; in the data active means inhibition above about 20%;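 further: E. coli strain V66 grown with compound alone and no phage infection; 0% = bacteria with DMSO vehicle only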). The following applies: E. coli viability, absorbance (OD) growth; at 11.9 µM; stronger effect = higher value.
The nature of assay [6]: reduced optical density, T4-challenged addAB+ bacteria – absorbance, E. coli V3065, T4 phage, counter-screen for RecBCD inhibitor project, confirmation (AID 651984;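 active means mean inhibition above the solvent-only control wells' mean plus 3 SD, cut at about 22% in these data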;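 further: higher means less bacterial growth from phage killing when AddAB is blocked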). Conditions: E. coli expressing H. pylori AddAB + T4 phage, OD growth; at 11.9 µM; stronger effect = higher value; gene 2 mutant T4, recBCD-deleted host.
Assay [7] can be described thus: StAR promoter reporter inhibitors, counter-screen for LRH-1 inverse agonist project, cell-based, luminescence, high throughput (AID 651611; in the data active means inhibition above about 28%). The following applies: StAR promoter luciferase reporter counterscreen, at 3.6 µM, stronger effect = higher value.
Assay [8] deals with Nuclear receptor subfamily 5 group A member 2 (Homo sapiens) (UniProt O00482). Nature of the assay: NR5A2 activity suppression in reporter cells – cell-based, luminescence, confirmation (AID 651613; in the data active means inhibition above about 42%;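 further: HEK293T cells co-transfected with LRH-1 and StAR promoter luciferase reporter; 0% = vehicle wells and 100% = parental cells lacking receptor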). Conditions: cell-based LRH-1 luciferase reporter, inverse agonism; at 3.6 µM; stronger effect = higher value.
Chain of Nuclear receptor subfamily 5 group A member 2 (Homo sapiens) (O00482 whole entry, looked up): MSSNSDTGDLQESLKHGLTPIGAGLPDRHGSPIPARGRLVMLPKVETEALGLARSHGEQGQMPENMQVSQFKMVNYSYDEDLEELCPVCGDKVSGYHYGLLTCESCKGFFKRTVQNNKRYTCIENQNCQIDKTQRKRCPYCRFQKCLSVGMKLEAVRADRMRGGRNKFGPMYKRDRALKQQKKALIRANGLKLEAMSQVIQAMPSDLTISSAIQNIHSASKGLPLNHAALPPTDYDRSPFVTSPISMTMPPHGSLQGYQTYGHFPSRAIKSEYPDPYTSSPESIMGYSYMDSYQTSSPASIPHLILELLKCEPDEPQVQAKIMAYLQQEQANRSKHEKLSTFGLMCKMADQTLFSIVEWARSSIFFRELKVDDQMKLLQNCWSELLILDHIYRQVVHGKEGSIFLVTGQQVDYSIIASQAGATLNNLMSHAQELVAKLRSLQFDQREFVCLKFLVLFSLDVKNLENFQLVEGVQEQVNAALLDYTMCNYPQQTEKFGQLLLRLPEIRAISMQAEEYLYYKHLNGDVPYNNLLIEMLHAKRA
The target in assay [9] is Steroidogenic factor 1 (Homo sapiens) (UniProt Q13285). The assay can be described thus: inverse agonism at SF1 nuclear receptor – cell-based, luminescence, high throughput, counter-screen for LRH-1 inverse agonist project (AID 651614; in the data active means inhibition above about 44%;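 further: cells cotransfected with StAR promoter reporter and SF1 expression vector; 0% = vehicle on cells with receptor and 100% = vehicle on cells lacking receptor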). The following applies: cell-based SF1 luciferase reporter, at 3.6 µM, stronger effect = higher value.
Chain of Steroidogenic factor 1 (Homo sapiens) (Q13285 whole entry, looked up, the tested form may be a part): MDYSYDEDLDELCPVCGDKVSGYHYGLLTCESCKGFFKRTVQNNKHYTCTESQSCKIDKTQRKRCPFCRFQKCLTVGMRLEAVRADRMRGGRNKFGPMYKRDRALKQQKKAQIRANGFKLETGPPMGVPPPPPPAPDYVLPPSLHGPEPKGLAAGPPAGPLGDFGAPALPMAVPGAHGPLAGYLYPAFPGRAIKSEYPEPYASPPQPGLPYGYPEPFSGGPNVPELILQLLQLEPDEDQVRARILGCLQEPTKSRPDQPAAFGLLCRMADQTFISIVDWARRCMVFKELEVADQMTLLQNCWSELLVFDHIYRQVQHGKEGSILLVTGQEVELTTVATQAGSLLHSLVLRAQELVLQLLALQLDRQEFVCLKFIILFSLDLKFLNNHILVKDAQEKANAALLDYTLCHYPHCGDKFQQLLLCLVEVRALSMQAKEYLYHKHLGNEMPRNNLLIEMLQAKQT
Assay [10] can be described thus: compounds suppressing VP16-driven luciferase signal – cell-based, luminescence, high throughput, counter-screen for LRH-1 inverse agonist project (AID 651615; in the data active means inhibition above about 33%). Conditions: Gal4-VP16 luciferase reporter cells, at 3.6 µM, stronger effect = higher value.
Assay [11] addresses Serine protease HTRA1 (Homo sapiens) (UniProt Q92743). Nature of the assay: confirming inhibition of human HTRA1 – biochemical, fluorescence polarization, confirmation (AID 540248;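 active means mean inhibition over three repeats above a set limit taken from the earlier primary screen, cut at about 37% in these data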;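 further: 0% = HTRA1 with DMSO and 100% = wells lacking HTRA1; inhibitors block probe binding so polarization drops and inhibition rises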). The following applies: recombinant HTRA1, FP-rhodamine activity-based probe, at 5.96 µM, stronger effect = higher value. Background: In fluorescence polarisation assays a small probe gives low polarisation when free and higher when bound to something large.

Assay [12] addresses Platelet-activating factor acetylhydrolase IB subunit alpha1 (Homo sapiens) (UniProt Q15102). The assay can be described thus: inhibition of PAF acetylhydrolase 1B subunit 3 – biochemical, fluorescence polarization, human, confirmation (AID 493032;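 active means average inhibition over triplicate runs above the hit cutoff set in the earlier primary screen, cut at about 25% in these data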;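 further: 0% = enzyme with DMSO and 100% = wells lacking PAFAH1B3 protein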). The following applies: recombinant PAFAH1B3, FP-Rh activity-based probe, at 3.39 µM, stronger effect = higher value.
For assay [13], the target named is Photoreceptor-specific nuclear receptor (Homo sapiens) (UniProt Q9Y5X4). The assay can be described thus: retest of NR2E3-NCOR disrupting agonists – cell-based, luminescence, CHO-S two-hybrid, confirmation (AID 624378;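 active means average inhibition above a cutoff equal to the mean inhibition of all tested compounds plus one SD, cut at about 70% in these data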;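 further: 0% = DMSO in NR2E3 cells and 100% = DMSO in cells lacking NR2E3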). The following applies: CHO-S mammalian two-hybrid NR2E3-NCOR, luciferase luminescence; at 3.98 µM; stronger effect = higher value.
Chain of Photoreceptor-specific nuclear receptor (Homo sapiens) (Q9Y5X4 whole entry, looked up): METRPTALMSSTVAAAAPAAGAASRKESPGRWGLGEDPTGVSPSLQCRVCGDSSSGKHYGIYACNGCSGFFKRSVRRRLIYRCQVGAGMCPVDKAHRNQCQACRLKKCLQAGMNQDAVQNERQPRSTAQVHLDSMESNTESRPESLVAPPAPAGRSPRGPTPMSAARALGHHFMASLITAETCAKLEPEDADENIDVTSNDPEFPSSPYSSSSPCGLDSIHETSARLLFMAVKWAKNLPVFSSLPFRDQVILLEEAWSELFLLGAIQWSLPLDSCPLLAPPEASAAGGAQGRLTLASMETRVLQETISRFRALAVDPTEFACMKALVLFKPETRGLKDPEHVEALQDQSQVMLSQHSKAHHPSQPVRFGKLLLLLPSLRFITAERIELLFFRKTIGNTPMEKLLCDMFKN
The nature of assay [14]: nonselective effects on VP16 transactivation – cell-based, luminescence, CHO-S, high throughput, counter-screen for NR2E3 agonist project, confirmation (AID 624379;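 active means mean inhibition above a cutoff equal to the average over all tested compounds plus one standard deviation, cut at about 70% in these data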;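 further: 0% = DMSO with VP16-transfected cells and 100% = DMSO with cells lacking VP16; higher means less reporter light so more repression of VP16 activity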). Conditions: CHO-S GAL4-VP16 luciferase reporter, at 3.98 µM, stronger effect = higher value.
Assay [15] concerns transactivating tegument protein VP16 (Human herpesvirus 1). The assay can be described thus: compounds suppressing VP16-driven luciferase signal – cell-based, luminescence, single concentration, counter-screen for SRC2 inhibitor project (AID 652007; in the data active means inhibition above about 36%). The following applies: cell-based VP16 transactivation luciferase reporter, at 8.9 µM, stronger effect = higher value.
Assay [16] addresses Nuclear receptor coactivator 2 (Homo sapiens) (UniProt Q15596). Nature of the assay: inhibition of GAL4-SRC2 driven luciferase expression – cell-based, luminescence, HEK293, triplicate, confirmation (AID 652008;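 active means mean inhibition above 46.5%, the solvent-only control mean plus 3 SD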;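 further: 0% = DMSO-treated cells and 100% = Gossypol at 36 µM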). The following applies: HEK293 GAL4-SRC2 luciferase reporter, at 8.9 µM, stronger effect = higher value. Background: Reporter assays use an easily measured gene product as a stand-in for the process of interest.

Assay [17] can be described thus: VP16-driven transactivation reporter suppression – cell-based, luminescence, HEK293, counter-screen for COUP-TFII antagonist project (AID 687007; in the data active means inhibition above about 13%). The following applies: HEK293 Gal4-VP16 luciferase reporter, at 8.5 µM, stronger effect = higher value.
Assay [18] deals with COUP transcription factor 2 (Homo sapiens) (UniProt P24468). Nature of the assay: retest of COUP-TFII reporter suppressors – cell-based, luciferase reporter, HEK293, triplicate, confirmation (AID 687008;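 active means mean inhibition over three repeats above a set limit taken from the earlier primary screen, cut at about 38% in these data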;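 further: 100% = cells given the luciferase reporter alone without the COUP-TF2 vector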). The following applies: HEK293 NGFI-A luciferase reporter, luminescence; at 8.5 µM; stronger effect = higher value.
Chain of COUP transcription factor 2 (Homo sapiens) (P24468 whole entry, looked up): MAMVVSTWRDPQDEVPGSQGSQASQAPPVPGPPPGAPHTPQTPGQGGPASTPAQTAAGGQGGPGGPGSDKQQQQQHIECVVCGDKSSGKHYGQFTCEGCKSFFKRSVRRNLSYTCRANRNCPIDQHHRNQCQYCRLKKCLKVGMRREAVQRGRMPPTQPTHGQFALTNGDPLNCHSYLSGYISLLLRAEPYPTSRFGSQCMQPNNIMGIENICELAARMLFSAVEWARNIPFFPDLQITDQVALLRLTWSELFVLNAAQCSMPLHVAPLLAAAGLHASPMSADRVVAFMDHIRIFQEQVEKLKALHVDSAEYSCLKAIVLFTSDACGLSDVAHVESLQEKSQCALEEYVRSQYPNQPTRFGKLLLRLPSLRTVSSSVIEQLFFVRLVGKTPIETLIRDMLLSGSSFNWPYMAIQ

A number with no mark means an inactive call. The list shows a part of the results. Active and inactive are the calls of the source. Unless noted, no stated cut-off is given here; in the data, active means inhibition above about 25%; inactive means the rest.

17 compounds from PubChem BioAssay can be followed below.

Chain of Nuclear receptor coactivator 2 (Homo sapiens) (Q15596 whole entry, looked up, the tested form may be a part): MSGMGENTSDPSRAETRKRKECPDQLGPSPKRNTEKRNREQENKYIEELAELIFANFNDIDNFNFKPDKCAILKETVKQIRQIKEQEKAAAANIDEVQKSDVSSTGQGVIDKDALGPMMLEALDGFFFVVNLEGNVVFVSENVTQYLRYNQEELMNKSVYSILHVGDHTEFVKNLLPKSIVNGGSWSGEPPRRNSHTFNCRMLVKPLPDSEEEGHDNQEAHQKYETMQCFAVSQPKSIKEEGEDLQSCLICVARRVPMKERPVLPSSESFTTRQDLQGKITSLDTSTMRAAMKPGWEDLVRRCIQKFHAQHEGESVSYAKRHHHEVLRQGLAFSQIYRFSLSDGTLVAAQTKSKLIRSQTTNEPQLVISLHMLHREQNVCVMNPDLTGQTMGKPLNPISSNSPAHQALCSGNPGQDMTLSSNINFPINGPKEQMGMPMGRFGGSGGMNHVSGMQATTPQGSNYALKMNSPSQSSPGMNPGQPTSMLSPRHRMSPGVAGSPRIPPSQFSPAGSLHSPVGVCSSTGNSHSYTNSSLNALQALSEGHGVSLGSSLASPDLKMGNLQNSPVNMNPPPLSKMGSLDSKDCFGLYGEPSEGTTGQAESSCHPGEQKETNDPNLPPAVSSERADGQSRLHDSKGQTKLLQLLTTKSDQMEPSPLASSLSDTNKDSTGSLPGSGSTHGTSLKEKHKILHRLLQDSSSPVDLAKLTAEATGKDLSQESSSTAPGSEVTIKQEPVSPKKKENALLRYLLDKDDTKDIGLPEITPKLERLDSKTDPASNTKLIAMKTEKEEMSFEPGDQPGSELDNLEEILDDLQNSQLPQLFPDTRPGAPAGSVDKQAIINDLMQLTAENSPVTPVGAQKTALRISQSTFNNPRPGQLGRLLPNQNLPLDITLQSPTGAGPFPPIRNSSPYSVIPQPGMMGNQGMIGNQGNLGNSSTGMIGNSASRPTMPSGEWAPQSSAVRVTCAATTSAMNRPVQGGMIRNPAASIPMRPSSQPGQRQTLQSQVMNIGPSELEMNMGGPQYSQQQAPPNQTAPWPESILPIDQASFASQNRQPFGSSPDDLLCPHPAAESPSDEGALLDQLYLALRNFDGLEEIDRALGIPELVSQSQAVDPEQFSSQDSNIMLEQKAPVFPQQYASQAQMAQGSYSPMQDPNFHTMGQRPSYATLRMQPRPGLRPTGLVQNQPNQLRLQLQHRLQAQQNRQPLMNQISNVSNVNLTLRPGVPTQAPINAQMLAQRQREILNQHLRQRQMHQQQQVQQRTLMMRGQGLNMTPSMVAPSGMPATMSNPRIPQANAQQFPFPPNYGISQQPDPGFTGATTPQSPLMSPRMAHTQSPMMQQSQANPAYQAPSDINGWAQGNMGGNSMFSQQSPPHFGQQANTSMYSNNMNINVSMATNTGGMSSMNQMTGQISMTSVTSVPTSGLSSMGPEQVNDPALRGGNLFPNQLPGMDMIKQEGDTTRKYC
Chain of Platelet-activating factor acetylhydrolase IB subunit alpha1 (Homo sapiens) (Q15102 whole entry, looked up): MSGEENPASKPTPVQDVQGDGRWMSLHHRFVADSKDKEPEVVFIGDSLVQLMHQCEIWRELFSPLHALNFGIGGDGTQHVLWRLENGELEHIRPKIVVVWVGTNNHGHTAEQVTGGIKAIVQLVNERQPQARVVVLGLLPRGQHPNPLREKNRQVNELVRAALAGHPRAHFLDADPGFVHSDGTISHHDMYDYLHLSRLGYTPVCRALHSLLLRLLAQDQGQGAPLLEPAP

A word on the inhibition: it is the relative decrease from the control value, in per cent. Turning to `C=CCNC(=O)c1cc(-c2ccccc2O)on1`, the inhibition in [1] is -1.87%; in assay [2], 1.86%; in assay [3], 0.32%.

As for `CC1=C(C(=O)OCc2ccccc2)C(c2ccco2)n2ncnc2N1` (configuration not stated), the inhibition in assay [1] was 0.55%; in [2], 0.26%; in assay [3], -3.83%.

Turning to `Cc1cccc(NC(=O)Cn2cc(C(=O)c3ccco3)c3ccccc32)c1`, the inhibition in assay [1] was 14.9% (active); in assay [2], 10.9% (active); in assay [3], 11.8%; in [4], 6.82%; in [5], 11.3%; in assay [6] it was 7.23%.

`CC[C@H]1OC(=O)[C@H](C)[C@@H](O[C@H]2C[C@@](C)(OC)[C@@H](O)[C@H](C)O2)[C@H](C)[C@@H](O[C@@H]2O[C@H](C)C[C@H](N(C)C)[C@H]2O)[C@](C)(O)C[C@@H](C)[C@@H]2N[C@@H](COCCOC)O[C@H]([C@H]2C)[C@]1(C)O`: the inhibition in [1] was 62.5% (active); in assay [2], 41% (active); in assay [3] it was 37.2% (active); in assay [4] it was 33.9% (active); in [5] it was 34.4% (active); in [6], 42.6% (active).

As to `O=C(Nc1ccc(Br)cn1)c1ccc([N+](=O)[O-])o1`, the inhibition in assay [1] was 99.3% (active); in assay [2], 11.8% (active); in assay [3] it was 30.2% (active); in assay [7], 11%; in assay [8] it was 54.7% (active); in assay [9], 55.6% (active). The inhibition was -5.48% in [10], 7.78% in [4], 9.86% in assay [5] and 81.2% (active) in assay [6].

For `Cc1cn(C2C=CC(CO)O2)c(=O)[nH]c1=O` (configuration not stated), the inhibition in assay [1] is 83.8% (active); in assay [2], 6.53% (active); in [3] it was 42.2% (active); in [4] it was 14.1% (active); in assay [5] it was 8.16%; in assay [6], 54.6% (active).

As to `O=C(NCC1CCCO1)C(C(=O)c1ccccc1)n1cc(Cl)ccc1=O` (configuration not stated), the inhibition in [1] was -2.76%; in assay [2], -0.21%; in [3], -1.24%.

Regarding `O=C1c2ccccc2NC(c2ccc(-c3cccc(Cl)c3)o2)N1O` (configuration not stated), the inhibition was 17.5% (active) in assay [1]; 18.4% (active) in [2]; 13.2% in assay [3]; 13.7% (active) in assay [4]; 16.7% in [5]; 18.9% in assay [6].

As for `Oc1c(CN2CCCC2)cc(COCc2ccccc2)c2cccnc12`, in assay [11], the inhibition was 80% (active).

With `Cc1ccc(C)c(NC(=O)NNC(=O)c2ccc3ccccc3c2O)c1`, the inhibition in [12] was 40.5% (active).

Regarding `CC(C)(C)NC(=O)COC(=O)c1cc(Cl)ccc1[N+](=O)[O-]`, the inhibition in assay [1] is -4.38%; in assay [2], 0.98%; in assay [3], -3.45%.

Regarding `CN1CCN(c2cc3c(cc2F)c(=O)c(C(=O)O)cn3CCF)CC1`, the inhibition in [1] was 103% (active); in assay [2], 102% (active); in assay [3], 103% (active); in assay [4] it was 103% (active); in [5] it was 103% (active); in assay [6] it was 102% (active).

Turning to `CC(=O)c1c(C)n([O-])c2ccccc2[n+]1=O`, the inhibition in assay [1] is 100% (active); in assay [2] it was 26.2% (active); in assay [3], 89.7% (active); in assay [4] it was 16.9% (active); in assay [5], 21.4% (active); in [6], 87.7% (active).

`CCCN(CCC)C(=O)C1c2ccccc2Oc2ccccc21`: the inhibition in [11] is -8.94%.

With `Cc1cc(-c2csc(N)n2)c(C)n1-c1ccccc1`, the inhibition in [11] was 28.5%.

With `CCOC(=O)c1ccc(NC(=O)Cn2cnc3cc(C)c(C)cc32)cc1`, the inhibition was 24.2% (active) in [1]; 18.4% (active) in [2]; 21.4% in [3]; 96% (active) in [13]; 87.5% (active) in [14]; 13.5% (active) in assay [4]. For the same compound, the inhibition was 14.5% in assay [5]; 21.8% (active) in assay [6]; 19.5% in [15]; 36.7% in [16]; 8.87% in assay [17]; 62.9% (active) in [18].

Consider `Cc1ccc(C(=O)/C=C/Nc2ccc(S(=O)(=O)Nc3onc(C)c3C)cc2)cc1`, for which the results for the inhibition in assay [1], in [2] and in assay [3] were 2.14%, 3.94% and 2.93%, respectively.
